# Calb FLC – C. albicans growth modulation with fluconazole | C. albicans CaCi-2 (fluconazole-resistant clinical isolate) + fluconazole, Alamar Blue growth, 48 h | growth inhibition, % (concentration not given with the values) | 0.57% of 300,000 active | AID 1979;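 active = growth inhibition above about 58% in most replicates, limit read from the data, passing the limit was not always enough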;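 also: all wells also contain fluconazole at 8 µg/ml as a sub-toxic cotreatment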
# PP1 counter – counter-screen for PP5 inhibitors: inhibitors of human PP1-alpha. purified PP1alpha, OMFP fluorescence. P62136. inhibition, % at 6.7 µM. 0.9% of 320,000 active. AID 2235;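 active = inhibition above the mean inhibition of all tested compounds plus 3 SD, computed separately for each screening campaign, cut at about 15% in these data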
# CSC inhib – cancer stem cell inhibition; cancer stem cell-like cells viability, luminescence; 1.1% of 300,000 active; inhibition, % at 7.5 µM; in the data active = inhibition above about 75%; tested in HMLE shEcad cells
# ALR H2O2 inh – human ALR oxidase inhibition via reduced H2O2; P55789; purified ALR, DTT oxidation, H2O2 HRP-luminol luminescence; inhibition, % (no concentration beside the values); 3.8% of 290,000 active;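 active = mean replicate inhibition above about 79%, with every replicate also reaching it, limit read from the data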
# Target sequence (P55789 whole entry, looked up): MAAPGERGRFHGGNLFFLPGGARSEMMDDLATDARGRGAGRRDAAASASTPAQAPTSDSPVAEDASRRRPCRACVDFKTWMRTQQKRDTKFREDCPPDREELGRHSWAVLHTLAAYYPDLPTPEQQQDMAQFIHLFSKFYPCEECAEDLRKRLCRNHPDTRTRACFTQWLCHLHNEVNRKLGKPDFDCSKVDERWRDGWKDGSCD
# PP5 primary – inhibitors of human protein phosphatase 5 (PP5) | inhibition, % at 6.7 µM | purified PP5c, OMFP substrate fluorescence | 0.18% of 320,000 active;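 active = inhibition above the campaign's mean inhibition across all tested compounds plus 3 SD, cut at about 9.5% in these data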
# Hits are given with their value; 0 = inactive; ? = inconclusive; - = no result given. Rows were chosen to be rich in hits. Some 5.4% of all compounds tested hit in one or more screens of this group.
SMILES,Calb FLC,PP1 counter,CSC inhib,ALR H2O2 inh,PP5 primary
CC[n+]1c(/C=C/C=C/N(C(C)=O)c2ccccc2)sc2ccccc21,89.3,0,0,0,0
O=C(NCc1cccc(Cl)c1)c1ccncc1,0,0,0,0,0
CCOC(=O)c1c(N)sc(C(=O)N(CC)CC)c1C,0,0,0,96,0
O=C(CCN1C(=O)c2ccccc2C1=O)N1CCN(c2ccccc2)CC1,0,0,0,0,0
O=C(Nc1nc(-c2cccs2)cs1)c1ccc(Cl)s1,0,0,0,97,0
Cc1cc(=O)n2[nH]c(-c3ccsc3-n3c(C)ccc3C)cc2n1,0,16.1,0,0,0
O=C1C2ON(c3ccccc3)C(c3cccnc3)C2C(=O)N1c1ccc(Cl)c(Cl)c1 (stereo not given),0,0,0,0,0
CC(C)=CCc1c(O)ccc2c1OC(c1ccc(O)c(O)c1)CC2=O (stereo not given),0,0,0,?,0
Cc1cc(Nc2ccccc2)n(-c2ccc(C(=O)O)cc2)n1,0,0,0,99,0
Fc1cccc(Cc2noc(CN3CCSCC3)n2)c1,0,0,0,0,0
COc1ccc(C[C@H]2c3cc(O)c(OC)cc3CC[N+]2(C)[O-])cc1O (stereo not given in full),0,0,0,95,0
CCC(CC)NC(=O)COC(=O)c1cc(SC)ccc1Cl,0,0,0,0,0
O=C(Nc1cccc(S(=O)(=O)N2CCCCC2)c1)c1ccc([N+](=O)[O-])o1,?,0,77.7,0,0
Nc1cc([N+](=O)[O-])ccc1O,0,0,0,99,0
C=CCc1c(C)nc(C)nc1N/N=C/c1ccc(N(C)C)cc1,0,0,0,99,0
COc1cccc(/C=N/n2c(-c3cc(C)[nH]n3)n[nH]c2=S)c1OC,0,0,0,96.5,0
Clc1ccc(-c2cnnc(-c3ccccn3)n2)cc1,-,-,-,0,-
Cc1cc(NCCOCCO)n2ncc(-c3ccc(Cl)cc3)c2n1,0,0,0,98,0
O=C1CC(c2ccc(F)cc2)CC2=C1C=Nc1ccccc1N2 (stereo not given),0,0,103.1,-,0
CS(=O)(=O)c1nc(S(=O)(=O)c2ccc(Cl)cc2)c(N2CCC(O)CC2)s1,0,0,0,0,0
CC(=O)NC(c1ccco1)c1ccc2cccnc2c1O (stereo not given),0,0,0,0,0
CCC(=O)Nc1ccc(NC(=O)c2c(C)nc3ccccn23)cc1,0,0,0,0,0
CNCc1cc(Cl)cc(OC)c1OC(C)C,0,-,-,-,-
O=c1[nH]cc(N=Cc2cc([N+](=O)[O-])ccc2O)c(=O)[nH]1,93,0,0,0,0
COc1cccc([C@@H]2CC=C(C(=O)O)[C@H](c3ccc(F)cc3)N2S(=O)(=O)c2ccc(C)cc2)c1,-,0,0,0,0
SMILES,Calb FLC,PP1 counter,CSC inhib,ALR H2O2 inh,PP5 primary
Cc1ccc(-c2cc(C(=O)NCCc3ccc(S(N)(=O)=O)cc3)c3ccccc3n2)cc1,0,0,0,0,0
COc1ccc(-c2cc(=O)n(-c3ccc([N+](=O)[O-])cc3)[nH]2)cc1,0,0,126,0,0
COc1ccc(CCn2c(N3CCOCC3)nc3c2c(=O)[nH]c(=O)n3C)cc1,0,0,0,99,0
O=C(CNS(=O)(=O)c1ccccc1F)Nc1ccc(N2CCOCC2)cc1,0,0,0,94.4,0
C=CCn1c(O)c(N=NC(=S)Nc2cccc(C)c2)c2ccccc21,?,0,0,0,0
CC1(C)CC(N=Cc2c(O)n(Cc3ccc4c(c3)OCO4)c(=O)c3ccccc23)CC(C)(C)N1,88,0,0,0,0
CC(=O)Nc1ccc(OCC(O)CN2CCN(c3ccc(Cl)cc3)CC2)cc1 (stereo not given),0,0,0,0,0
CCC(C)NC(=O)CSc1ccc(NC(C)=O)cc1 (stereo not given),0,0,0,0,0
COc1cccc(-c2ccc(C#N)c(SCC(=O)NCCc3ccccc3)n2)c1,0,0,0,0,0
COc1ccc(-n2cc(-c3ccc(C)cc3)[n+]3c2SCC3)cc1,107.0,0,0,0,0
Cc1cccc(NC(=O)c2cc(-c3cc(C)cc(C)c3O)n[nH]2)c1,0,0,76,0,0
CCOCc1nnc(NS(C)(=O)=O)s1,0,0,0,0,0
Cc1nc2ccc(S(=O)(=O)NC(C(=O)Nc3nc4ccc(Cl)cc4s3)C(C)C)cc2s1 (stereo not given),0,0,0,0,0
Cc1ccc(-c2ccc(CCC(=O)O)n2-c2ccc(C(=O)O)cc2)cc1,0,-,0,97,-
Cc1ccc(NC(NC(=O)c2cccs2)C(Cl)(Cl)Cl)cc1 (stereo not given),0,0,0,98,0

# Bioassay records from PubChem BioAssay.
